Inconclusive results are not listed. Active and inactive are the calls of the source. Unless noted, the call rests on the fitted dose curve; in most records, active means well fitted curve in the direction sought with a large enough effect in the repeat runs; inconclusive means weak or mixed curves; inactive means no such curve, though single readings can be large; an effect the other way counts as inactive or inconclusive.

From PubChem BioAssay (Tox21) come the findings set out here.

Assay [1] can be described thus: A CellTox Green Cytotoxicity Assay to monitor cytotoxicity in HepG2 cells - 0 hour (AID 1224882). Further: nearly all actives have a fitted effect of over 35% in size. The method in brief: (§1)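 HepG2 cells, 600/well, preincubated 5 h with CellTox Green dye, then exposed to Tox21 compounds in DMSO at 37 C for up to 40 h. Dead-cell DNA fluorescence read at the indicated time point.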
Assay [2] in a line: A CellTox Green Cytotoxicity Assay to monitor cytotoxicity in HepG2 cells - 32 hour (AID 1224883). Further: nearly all actives have a fitted effect of over 50% in size. Further: potency means the concentration at half of the fitted maximal effect. In outline: as §1
The nature of assay [3]: A CellTox Green Cytotoxicity Assay to monitor cytotoxicity in HEK293 cells - 8 hour (AID 1224884). Further: nearly all actives have a fitted effect of over 35% in size. The method in brief: (§2)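 HEK293 cells, 600/well, were preincubated 5 hours and then exposed to compounds at 37 C for up to 40 hours. A cell-impermeant cyanine dye staining dead-cell DNA was read by fluorescence at 0, 8, 16, 24, 32 and 40 h time points.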
Assay [4] in a line: qHTS RealTime-Glo MT Cell Viability Assay in HepG2 cells - 16 hour (AID 1224885). Further: nearly all actives have a fitted effect of over 50% in size. The method in brief: (§3)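 HepG2 cells were seeded at 600 cells/well together with NanoLuc luciferase and a cell-permeant prosubstrate, preincubated 5 h at 37 C/5% CO2, then pin-dosed with compounds in DMSO. Nonlytic luminescence from viable cells was read at each time point.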
Assay [5] can be described thus: qHTS RealTime-Glo MT Cell Viability Assay in HEK293 cells - 24 hour (AID 1224886). Further: nearly all actives have a fitted effect of over 50% in size. Further: potency means the concentration at half of the fitted maximal effect. In outline:
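HEK293 cells were seeded at 600 cells/well together with NanoLuc luciferase and cell-permeant prosubstrate, preincubated 5 h at 37 C/5% CO2, then given compound in DMSO by pintool. Luminescence from viable-cell prosubstrate reduction was read repeatedly over 40 h.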

Assay [6] can be described thus: qHTS RealTime-Glo MT Cell Viability Assay in HEK293 cells - 8 hour (AID 1224887). Further: top concentration of the series differs between compounds; nearly all actives have a fitted effect of over 50% in size. The method in brief: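 600 cells/well were plated with the nonlytic NanoLuc/prosubstrate reagent, pre-incubated 5 h, then given 23 nL of compound in DMSO. Incubation at 37 C for 40 h, with luminescence from viable-cell-reduced substrate read repeatedly from 0 h.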
A general note: Quantitative high-throughput screening tests each substance at several concentrations.

Assay [7] is described as follows: A CellTox Green Cytotoxicity Assay to monitor cytotoxicity in HEK293 cells - 16 hour (AID 1224888). Further: nearly all actives have a fitted effect of over 35% in size. In outline:
as §2

A short description of assay [8]: qHTS RealTime-Glo MT Cell Viability Assay in HepG2 cells - 0 hour (AID 1224889). Further: nearly all actives have a fitted effect of over 50% in size. In outline: as §3
The nature of assay [9]: A CellTox Green Cytotoxicity Assay to monitor cytotoxicity in HepG2 cells - 8 hour (AID 1224890). Further: nearly all actives have a fitted effect of over 45% in size. In outline: as §1
Assay [10] deals with Estrogen receptor (Homo sapiens) (UniProt P03372). As to the kind of experiment: qHTS assay to identify small molecule antagonists of the estrogen receptor alpha (ER-alpha) signaling pathway using the BG1 cell line in the presence of 0.1 nM 17-beta-estradiol (AID 1259244). Further: nearly all actives have a fitted effect of over 50% in size. Further: potency means the concentration at half of the fitted maximal effect. The method in brief:
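VM7Luc4E2 cells (endogenous full-length ER-alpha, 4×ERE-luciferase), kept 5 days in phenol red-free, charcoal-stripped FBS medium; 4,000 cells/well. Compounds added with 0.1 nM (final) 17beta-estradiol, 22 hr at 37C; luminescence read with ONE-Glo after 30 min.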

Assay [11] is described as follows: qHTS assay to identify small molecule HDAC inhibitors (AID 1259364). Further: nearly all actives have a fitted effect of over 45% in size. Further: potency means the concentration at half of the fitted maximal effect. In outline: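 Wild-type HCT-116 cells, plated overnight at 37 C, exposed to compounds 2 hr at 37 C; luminogenic HDAC-Glo substrate then added 30 min at room temperature. Luminescence reports relative endogenous class I/II HDAC activity.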
A short description of assay [12]: qHTS assay to identify small molecule agonists of the sonic hedgehog signaling (Shh) pathway - cell viability counter screen (AID 1259366). Further: nearly all actives have a fitted effect of over 50% in size. The method in brief:
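Cells are plated at 2,000 per well and left 4hr at 37C, 5% CO2 before compound addition. After 23hr of treatment, CellTiter-Fluor reagent is added for 1hr at 37C and fluorescence is measured.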

A short description of assay [13]: qHTS assay to identify small molecule antagonists of the sonic hedgehog signaling (Shh) pathway - cell viability counter screen (AID 1259367). Further: nearly all actives have a fitted effect of over 55% in size. In outline: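 After a 4 hr settling period, 3T3 Gli1-Luc cells were treated with DMSO-dissolved chemicals and conditioned medium, kept 24 hr at 37C in 5% CO2, and assayed for viability by CellTiter-Fluor fluorescence following 1 hr reagent incubation.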

The nature of assay [14]: qHTS assay to identify small molecule agonists of the sonic hedgehog signaling (Shh) pathway (AID 1259368; calls by dose curve;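 further: NIH/3T3-derived 3T3Gli1-Luc cells carrying a stable Gli1-driven firefly luciferase reporter; series mostly up to about 92 µM; nearly all actives have a fitted effect of over 15% in size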). The method in brief: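 NIH/3T3-derived 3T3Gli1-Luc cells with stably integrated Gli1-driven firefly luciferase, 2,000 cells/well, compounds added after 4 hr. Incubated 24 hr at 37C, 5% CO2; luminescence read after 30 min with luciferase reagent at room temperature.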

A short description of assay [15]: qHTS assay to identify small molecule antagonists of the estrogen receptor alpha (ER-alpha) signaling pathway using the BG1 cell line in the presence of 0.1 nM 17-beta-estradiol - cell viability counter screen (AID 1259241). Further: nearly all actives have a fitted effect of over 40% in size. The method in brief: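 Cells were plated and left 24 hr, compounds in DMSO were pinned in, 17beta-estradiol was added to 0.1 nM final, and after 22 hr CellTiter-Fluor reagent was added for 30 min before fluorescence was read.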

A short description of assay [16]: qHTS assay to identify small molecule antagonists of the androgen receptor (AR) signaling pathway using the MDA cell line in the presence of 0.5 nM R1881 - cell viability counter screen (AID 1259242). Further: nearly all actives have a fitted effect of over 45% in size. In outline: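 MDA-kb2 cells (MMTV-luciferase, AR/GR responsive) were treated with compounds plus 0.5 nM R1881 (final) for 16 hr at 37C, 0% CO2. Viability was then read in the same wells as live-cell protease fluorescence (CellTiter-Fluor, 30 min).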

A short description of assay [17]: A CellTox Green Cytotoxicity Assay to monitor cytotoxicity in HEK293 cells - 32 hour (AID 1224881). Further: nearly all actives have a fitted effect of over 40% in size. In outline: as §2
Assay [18] is described as follows: qHTS assay to identify small molecule HDAC inhibitors - cell viability counter screen (AID 1259365). In outline: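 Counter screen in wild-type HCT-116 cells: compounds dissolved in DMSO are pin-transferred onto overnight-plated cells and left 2hr at 37C. ATP-based CellTiter-Glo luminescence then measures viable cells.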
Assay [19] is described as follows: qHTS assay to identify small molecule phospholipidosis (PLD) inducers (AID 1259344; active means well fitted curve in the direction sought with a large enough effect; an effect the other way counts as inactive or inconclusive). In outline: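 HepG2 cells grown on collagen I take up LipidTOX Red while exposed to compound for 24 h; after fixation they are imaged at 20x and pit metrics are extracted.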

Estrogen receptor (Homo sapiens), sequence (P03372 whole entry, looked up): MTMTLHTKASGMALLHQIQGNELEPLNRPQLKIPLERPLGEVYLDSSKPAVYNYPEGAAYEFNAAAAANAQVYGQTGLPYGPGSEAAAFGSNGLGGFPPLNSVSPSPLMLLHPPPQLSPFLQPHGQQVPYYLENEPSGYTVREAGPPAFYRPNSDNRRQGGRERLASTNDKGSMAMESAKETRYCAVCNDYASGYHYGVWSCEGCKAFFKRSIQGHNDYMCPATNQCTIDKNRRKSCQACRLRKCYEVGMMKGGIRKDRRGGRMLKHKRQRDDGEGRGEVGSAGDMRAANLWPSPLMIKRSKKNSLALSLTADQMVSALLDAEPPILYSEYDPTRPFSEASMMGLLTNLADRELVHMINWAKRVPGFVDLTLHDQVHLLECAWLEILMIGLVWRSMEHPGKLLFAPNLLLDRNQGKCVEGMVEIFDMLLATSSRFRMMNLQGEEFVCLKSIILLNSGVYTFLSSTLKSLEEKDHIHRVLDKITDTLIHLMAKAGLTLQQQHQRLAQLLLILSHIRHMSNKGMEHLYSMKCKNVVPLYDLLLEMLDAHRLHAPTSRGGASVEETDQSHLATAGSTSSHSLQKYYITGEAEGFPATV

On to `COCCCCCCCCOCCC[Si](C)(O[Si](C)(C)C)O[Si](C)(C)C`, for which the Potency result in assay [1], in assay [3], in assay [4], in assay [6], in assay [7] and in assay [8] was “inactive” each time. For the same compound, the Potency result in assay [9], in [11], in assay [12] and in assay [13] was “inactive” throughout. Besides, the figures for the Potency in assay [2], in [5] and in assay [10] were 21.9 µM (active), 2.45 µM (active) and 17.2 µM (active), respectively. Moreover, the outcome in assay [14] was inactive.
`O=C(Cl)c1ccc([N+](=O)[O-])cc1`: the Potency result in assay [1], in [2], in assay [3], in assay [4], in assay [5] and in assay [6] was “inactive” each time. In addition, the Potency entry in assay [7], in assay [8], in assay [15], in [16], in [10] and in assay [11] was “inactive” each time. Further, the Potency result in [12] and in [13] was “inactive” each time. In assay [14], the compound was classed as inactive.
Take `COCCOCCOCCOCCOC`: the Potency entry in assay [17], in assay [3], in assay [5], in [6], in [7] and in [8] was “inactive” in each case. Moreover, the Potency result in [15], in assay [16], in [10], in assay [12] and in assay [13] was “inactive” in each case. Further, the compound was classed as inactive in assay [18] and in assay [14].
Take `O=C(c1ccccc1)c1ccc2n1CCC2C(=O)O` (stereo unspecified): the Potency entry in assay [17], in assay [2], in [4], in assay [5], in assay [7] and in assay [8] was “inactive” throughout. Further, the Potency entry in assay [9], in assay [15], in [16], in assay [19], in assay [12] and in assay [13] was “inactive” each time. Moreover, in assay [11], the Potency is 7.5 µM (active). For the same compound, the result in assay [14] was inactive.
For the compound `c1ccc(OCc2ccc(CCCN3CCOCC3)cc2)cc1`, the Potency entry in [17], in assay [3], in [4], in assay [7], in [8] and in assay [16] was “inactive” in each case. The Potency result in assay [19], in assay [12] and in assay [13] was “inactive” each time. In addition, the result in [18] and in [14] was inactive.
As for `CCCCCCCCCCCCC(=O)O`, the Potency entry in assay [1], in assay [2], in [3], in [4], in assay [5] and in [6] was “inactive” in each case. Also, the Potency result in assay [7], in assay [8], in [9], in assay [15], in assay [16] and in [10] was “inactive” in each case. In addition, in assay [12], the Potency result was “inactive”. Also, the outcome in assay [18] and in assay [14] was inactive.
Consider `N#Cc1c(F)cccc1F`, for which the Potency result in [17], in [2], in assay [4], in assay [5], in [6] and in assay [8] was “inactive” in each case. Further, the Potency result in [9], in assay [15], in assay [16], in assay [11], in [12] and in assay [13] was “inactive” throughout. Moreover, the call in [18] and in assay [14] was inactive.
In the case of `Cc1ccc(C)o1`, the Potency result in assay [1], in assay [2], in [3], in assay [4], in [5] and in assay [6] was “inactive” in each case. Also, the Potency entry in assay [7], in assay [8], in assay [9], in [15], in [16] and in [11] was “inactive” in each case. Further, the Potency result in assay [12] and in assay [13] was “inactive” each time. Further, the outcome in assay [18] and in assay [14] was inactive.
Take `CC(=O)SCc1ccco1`: the Potency result in [1], in assay [2], in assay [3], in [4], in assay [5] and in assay [6] was “inactive” in each case. Also, the Potency entry in assay [8], in assay [9], in assay [15], in [16], in [10] and in assay [12] was “inactive” each time. For the same compound, the Potency entry in assay [13] is “inactive”. In assay [14], the outcome was inactive.
